Source: PubChem
Shown are actives, neighbours in structure and some others; about 10% of the full set was active somewhere.
HP1b binding inh – HTS for Inhibitors of HP1-beta Chromodomain Interactions with Methylated Histone Tails. actives 0.56% (n = 390,000). Potency, µM (titrated, usually from 114 µM), for the others: at the highest dose activity change, negative = inhibition, hits mostly inhibitors. AlphaScreen HP1-beta / biotin-H3K9me3 peptide binding. Chromobox protein homolog 1 (Homo sapiens), P83916; also: potency is read from the fitted curve at half-maximal effect; nearly all actives have a fitted effect of over 70% in size
Target sequence (P83916 whole entry, looked up): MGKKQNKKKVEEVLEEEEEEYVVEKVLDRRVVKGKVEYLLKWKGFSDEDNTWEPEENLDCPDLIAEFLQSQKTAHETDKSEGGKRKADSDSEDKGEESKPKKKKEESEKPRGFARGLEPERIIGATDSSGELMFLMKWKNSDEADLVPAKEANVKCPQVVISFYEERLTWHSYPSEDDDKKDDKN
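Compound inhibition of the preformed complex between 50 nM HP1-beta and 50 nM biotinylated H3K9me3 peptide was read by AlphaScreen. Buffer was PBS pH 7.4 with 0.01% Tween-20. Incubations ran 30 min at room temperature, with 10 ug/mL donor/acceptor beads.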
BAZ2B inh – qHTS Assay for Inhibitors of BAZ2B; Bromodomain adjacent to zinc finger domain protein 2B (Homo sapiens), Q9UIF8; AlphaScreen BAZ2B-H3K14Ac peptide displacement; Potency, µM (doses to about 114 µM), without a hit: top-dose activity change, negative = inhibition, hits mostly inhibitors; actives 4.4% (n = 360,000); AID 504333, 2011; also: potency is read from the fitted curve at half-maximal effect; % is scaled to controls: 0 for no effect and ±100 for the full control effect; nearly all actives have a fitted effect of over 60% in size
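BAZ2B (50 nM) with biotin-H3(5-23)K14Ac peptide (50 nM) in PBS pH 7.4, 0.01% Tween-20, preformed 30 min, then compound 30 min at room temperature; top concentration 110uM. AlphaScreen streptavidin donor/nickel chelate acceptor beads (10 ug/mL final), 20 min dark, signal read.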
CtBP-E1A inh – qHTS Assay for Inhibitors of the CtBP/E1A Interaction | AID 651724, 2012 | activity change, % (no concentration beside the values) | CtBP / adenovirus E1A interaction (AlphaScreen) | AlphaScreen GST-E1A/His-CtBP binding, 1536-well; active compounds read low | actives 0.49% (n = 340,000); in the data active = activity change below about -65%; inconclusive = mostly about -30% to -63%; also: % is scaled to controls: 0 for no effect and ±100 for the full control effect
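Homogeneous bead-based format: GST-tagged E1A captured on glutathione donor beads, His-tagged CtBP on nickel acceptor beads; compounds precede bead addition by 2 h at 37 °C.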
Six1-Eya2 inh – qHTS Assay for Inhibitors of the Six1/Eya2 Interaction. AlphaScreen GST-Six1/His-Eya2 binding, biochemical; active compounds read low. activity change, % (test concentration not listed). Homeobox protein SIX1 (Homo sapiens) + Protein phosphatase EYA2 (Homo sapiens), …. AID 651725, 2012. actives 0.56% (n = 360,000); in the data active = activity change below about -65%; inconclusive = mostly about -30% to -63%; also: % is scaled to controls: 0 for no effect and ±100 for the full control effect
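AlphaScreen with GST-Six1 and His-Eya2 (5X mix: 250 nM and 500 nM), glutathione donor and nickel acceptor beads; buffer 50 mM Tris pH 8.0, 300 mM NaCl, 1 mM TCEP; 1 h at 37 C in the dark.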
G9a block – qHTS Assay for Inhibitors of Histone Lysine Methyltransferase G9a | Histone-lysine N-methyltransferase EHMT2 (Homo sapiens), Q96KQ7 | G9a H3K9 monomethylation, AlphaScreen, 2 h | Potency, µM (doses to about 102 µM), for the others: top-dose activity, negative = inhibition, usual class: inhibitors | actives 8.8% (n = 350,000) | AID 504332, 2011; also: potency is read from the fitted curve at half-maximal effect; % is scaled to controls: 0 for no effect and ±100 for the full control effect; nearly all actives have a fitted effect of over 75% in size
Target sequence (Q96KQ7 913-1193 limits assumed): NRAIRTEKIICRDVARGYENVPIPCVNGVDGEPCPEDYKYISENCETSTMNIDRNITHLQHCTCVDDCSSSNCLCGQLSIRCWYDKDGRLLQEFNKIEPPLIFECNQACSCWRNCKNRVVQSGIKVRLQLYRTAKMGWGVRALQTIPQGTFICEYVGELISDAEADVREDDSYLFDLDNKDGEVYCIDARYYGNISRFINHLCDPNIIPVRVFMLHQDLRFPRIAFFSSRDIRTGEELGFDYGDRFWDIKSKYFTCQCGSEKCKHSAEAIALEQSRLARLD
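Chemiluminescent proximity detection of H3K9 monomethylation, read after 10 min bead incubation in the dark. Reaction: 20 nM G9a, 500 nM biotin-H3K9 peptide, 20 uM SAM cofactor, 2 h, room temperature, following 15 min enzyme-compound preincubation.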
JMJD2A Tudor inh – qHTS Assay for Inhibitors of JMJD2A-Tudor Domain; AlphaScreen JMJD2A-Tudor / H3K4me3 peptide binding; Potency, µM (highest dose often 114 µM), without a hit: at the highest dose activity change, negative = inhibition, hits mostly inhibitors; actives 4.4% (n = 390,000); AID 504339, 2011; also: potency is read from the fitted curve at half-maximal effect; % is scaled to controls: 0 for no effect and ±100 for the full control effect; nearly all actives have a fitted effect of over 50% in size
Active calls of the source: *; ? = inconclusive; . = not tested or not shown; ! = a repeat was not active; [ ] = dose if it differs, or a comment. Unless noted, calls follow the shape of the dose curve; as a rule, active = well fitted inhibition curve with a large enough effect; inconclusive = small, poorly fitted or top-dose-only effect; inactive = no such curve, though single readings can be large or run the other way.

SMILES	HP1b binding inh	BAZ2B inh	CtBP-E1A inh	Six1-Eya2 inh	G9a block	JMJD2A Tudor inh
COc1ccc(S(=O)(=O)N2CCC(N3CCN(Cc4ccccc4)CC3)CC2)cc1	?	25.1µM*	2.4	0.8	22.4µM*	5.62µM*
O=C(CCOc1ccccc1F)N1CCN(c2ccccc2O)CC1	-6.8%	-13.6%	2.0	4.6	-19.8%[59 µM]	-18.1%
Cc1ccc2[nH]c3c(c2c1)CCCC3NCCO (centres undefined)	-15.6%	?	-8.2	-12.4	50.1µM*	?
COc1ccc(CNC(=O)CC2N=C3c4ccccc4N=C(SCC(=O)Nc4ccc(C(C)C)cc4)N3C2=O)cc1 (centres undefined)	17.1%	-15.4%	.	.	-6.8%[59 µM]	-29.3%
O=C(CSc1nc(-c2cccs2)nc2cc(=O)[nH]n12)Nc1ccccc1Cl	19.9%	79.4µM*	.	.	27.9%[59 µM]	?
O=[N+]([O-])c1ccc(-c2nc(-c3cccs3)c(-c3cccs3)[nH]2)cc1	?	-3.6%	-22.3	?	.	20µM*
N#C/C(=C\C=C\c1ccccc1[N+](=O)[O-])C(=O)NCc1ccccc1	?	?	-14.2	-2.3	39.8µM*	?
Nc1cc(=O)[nH]c(SCC(=O)Nc2nc3ccc([N+](=O)[O-])cc3s2)n1	.	?	.	.	39.8µM*	.
CCc1ccccc1NC(=O)c1ccc(=O)n(Cc2ccc(F)cc2)c1	27.6%[57 µM]	1.3%	.	.	2.5%[59 µM]	4.8%
Cc1ccc(OCCn2cc(C(=O)C3CCCCC3)c3ccccc32)cc1	72.5%	3.1%	.	.	36.8%[59 µM]	41.2%
Cc1csc(NC(=O)C(Cc2ccccc2)n2cccc2)n1 (centres undefined)	-21.2%	?	-24.1	-15.9	44.7µM*	?
O=C(c1ccccc1)N1CCN(Cc2ccccc2Br)CC1	?	50.1µM*	-2.2	-1.3	?	5.01µM*
CC(C)Sc1nc2sccc2c(=O)n1-c1ccccc1	25.0%	-13.2%	3.5	5.1	39.8µM*	-3.5%
COc1ccc(C2C3=C(CCCC3=O)NC3=C2C(=O)c2ccccc23)cc1 (centres undefined)	?	35.5µM*	-29.6	-26.0	.	50.1µM*
CCN(c1ccc(OC)cc1)S(=O)(=O)c1nnc(NC(=O)COc2ccc(F)cc2)s1	13.3%	-25.9%	-7.2	-5.9	-50.2%	35.5µM*!
N#Cc1c(Cl)nsc1NN	44.7µM*	14.1µM*	-4.4	-18.5	7.08µM*	50.1µM*
CC(=O)N(Cc1cccnc1)c1nc2c(C)cc(C)cc2s1	16.9%	-13.1%	.	.	?	-7.1%
CCOC(=O)CCCCC(=O)c1[nH]c(=O)[nH]c1C[n+]1ccc(C)cc1	23.5%	?	.	2.6	44.7µM*	-15.2%
Cc1cc(C)c2nc(N3CCCN(C(=O)c4cnccn4)CC3)c(C#N)cc2c1	86.8%	5.5%	-13.4	-7.7	17.2%	36.1%
Cc1cc2oc(=O)cc(-c3ccccc3)c2c(C)c1-c1ccc(N(C)C)cc1	-12.3%	.	-22.2	?	28.2µM*	?
Cc1ccc(C)c(NC(=O)c2ccc3nc(CCc4ccccc4)oc3c2)c1	18.2%[57 µM]	0.4%	.	.	6.3%[59 µM]	-19.2%
Cc1cccc(N2C(=O)C(O)=C(C(=O)c3cccs3)C2c2ccc(F)cc2)n1 (centres undefined)	21.0%	?	.	3.5	?	-20.0%
N#CC1=C(N)SC(N)=C(C#N)C1c1ccc([N+](=O)[O-])cc1	-36.5%	-37.4%	7.2	-8.3	8.91µM*	56.2µM*
Cc1ccccc1C(=O)N1CCC1(C)C(=O)NC(C)C (centres undefined)	.	.	-5.5	5.7	.	.
O=C(NCc1ccco1)c1ccc(COc2cccc3ccccc23)cc1	12.3%	1.9%	-1.8	-2.8	-6.6%	-7.9%
SMILES	HP1b binding inh	BAZ2B inh	CtBP-E1A inh	Six1-Eya2 inh	G9a block	JMJD2A Tudor inh
CC(=O)N1CCC2(CC1)C/C(=N\NC(=S)Nc1ccccc1F)c1cc(O)ccc1O2	?	-32.6%	-11.6	-12.6	15.8µM*	?
COc1ccc(CNC(=O)c2cc(=O)[nH]c3ccc(S(=O)(=O)N4CCCC4)cc23)c(OC)c1	30.1%	0.1%	.	.	8.7%[59 µM]	-2.8%
COc1ccc(-c2cn3c(n2)sc2cc(C(=O)Nc4cc(Cl)ccc4C)ccc23)cc1	23.1%	-5.7%	.	.	-3.2%[59 µM]	-8.2%
O=C1CCC([N+](=O)[O-])C(c2cc(Br)ccc2F)N1 (centres undefined)	6.7%	10.5%[57.1 µM]	9.6	-17.1	.	-14.3%
COC(=O)Nc1ccc(S(=O)(=O)N2CCC(C(=O)NC3CCCCC3)CC2)cc1	27.0%	-11.3%	.	23.1	-18.5%	-15.6%
COCCCNC1=C(Cl)C(=O)c2ccccc2C1=O	?	35.5µM*	-19.5	?	39.8µM*	?
O=C(CN1C(=O)C2(SCC(=O)N2c2ccccc2)c2ccccc21)Nc1ccccc1C(F)(F)F (centres undefined)	19.4%	2.1%[57.1 µM]	.	.	-6.0%[59 µM]	-17.2%
O=C(NNC(=S)NC(=O)c1cccnc1)c1ccc(Cl)cc1	-17.4%	9.2%[57.1 µM]	-1.5	-0.1	22.4µM*	?
CCc1nnc(NS(=O)(=O)c2ccc(NC(=O)c3ccccc3C)cc2)s1	29.4%	.	.	2.0	-48.7%	-9.6%
C[C@@H](NC(=O)[C@H]1O[C@@H](n2cnc3c(N)ncnc32)[C@H](O)[C@@H]1O)c1cccc2ccccc12	.	.	-1.7	-5.4	.	.
O=C(CSc1n[nH]c(-c2ccccc2)n1)Nc1ccccc1O	6.9%	-20.3%	10.1	3.2	50.1µM*	-19.0%
COc1cc(OC)c(NC(=O)C2CCN(S(=O)(=O)c3ccc4c(c3)oc(=O)n4C)CC2)cc1Cl	32.7%	-15.3%	.	.	1.7%[59 µM]	-14.9%
O=C(c1ccc(-c2cccc(C(F)(F)F)c2)o1)N1CCCCCCC1	-8.7%	-8.8%	-0.1	-8.0	50.1µM*	19.2%
CCOC(=O)C1=CNS(=O)(=O)NC1CCc1ccccc1 (centres undefined)	27.5%	.	10.9	-0.2	.	-11.0%
CCOC(=S)SCC(=O)N1CCc2ccccc2C1C1C(=O)CC(C)(C)CC1=O (centres undefined)	25.3%	?	8.9	0.4	?	-26.1%
COc1ccc(NC(=O)CNCc2cccs2)c(OC)c1	.	.	5.7	4.9	.	.
Cc1ccc(C)n1-c1ccc(N(C)C)cc1	?	25.1µM*	-16.9	?	7.08µM*	50.1µM*
CCN(CC)c1ccc(NC(=O)CCS(=O)(=O)c2cccc3nsnc23)c(C)c1	?	?	5.3	-11.8	39.8µM*	56.2µM*
COC(=O)c1ccc(Oc2cc(C)nc(Cl)n2)cc1	41.6%	-23.1%	.	7.8	19.3%	-4.6%
